The assay can be described thus: enhancers of NK cell killing of ovarian tumor cells, primary screen, imaging, OVCAR3, primary NK cells, calcein-AM imaging (AID 1508625).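 Also: compound given to NK cells 16 h before adding targets at 1.5 to 1 ratio.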 Conditions: OVCAR3 lysis by primary NK cells, at 5 µM; z-score: measured here: robust Z-score, single-point normalisation.
On to `Cc1ccc(OCCCCNC2CCCCC2)c(C)c1`, for which the z-score is 2.34 and the corrected activity, negative = more killing was 4.21%.

For `COc1cccc(C2C3=C(CCCC3=O)NC3=C2C(=O)CCC3)c1OC`, the z-score is -1.45 and the corrected activity, negative = more killing was -3.89%.

`COc1ccc2nc3oc(C(=O)NCCc4ccc(Cl)cc4)cc3cc2c1`: the corrected activity, negative = more killing is -5.81% and the z-score was -1.43.

Regarding `CCOC(=O)c1c(-c2ccccc2)csc1NC(=O)CSc1nc2ccccc2o1`, the z-score was 7.82 and the corrected activity, negative = more killing is 25.2%.

With `CCCCCCCNC(=O)c1ccc2c(c1)ncn2-c1cccc(F)c1`, the corrected activity, negative = more killing was -3.62% and the z-score was -0.976.

Consider `Cc1sc2ncn(CC(=O)Nc3ccc(Oc4ccccc4)cc3)c(=O)c2c1S(=O)(=O)N1CCN(C)CC1`, for which the corrected activity, negative = more killing was -6.04% and the z-score was -1.5.

Consider `CON1C(=O)C(C)(C)N(OC)C(=O)C1(C)C`, for which the z-score was 0.733 and the corrected activity, negative = more killing was 2.31%.

Turning to `CC(=O)c1ccc(NC(=O)c2ccc(C)c([N+](=O)[O-])c2)cc1`, the z-score was -1.31 and the corrected activity, negative = more killing was -3.69%.

On to `Cc1cc(Cl)ccc1OC(C)C(=O)n1cnc2ccccc21` (stereo not drawn), for which the z-score is -0.42 and the corrected activity, negative = more killing is -1.02%.

As for `CCOC(=O)Cn1nc(-c2ccc(C)cc2)ccc1=O`, the corrected activity, negative = more killing is -0.853% and the z-score was -0.23.

Take `Cc1sc2c(c1C)c(=O)n(CCc1ccccc1)c(=O)n2Cc1cccc([N+](=O)[O-])c1`: the z-score is -0.733 and the corrected activity, negative = more killing was -2.58%.

As to `CCOC(=O)c1c(N)sc(C(=O)Nc2cc(C)ccc2C)c1C`, the z-score was -1.57 and the corrected activity, negative = more killing is -5.05%.

As for `O=C(Nc1ccc2oc(-c3cccc4c(Br)cccc34)nc2c1)c1ccccc1[N+](=O)[O-]`, the z-score is -2.14 and the corrected activity, negative = more killing is -6.04%.

`COc1cc(NC(=O)c2cccs2)ccc1NC(=O)c1ccccc1Cl`: the corrected activity, negative = more killing is -4.46% and the z-score is -2.48.

As for `CCOc1ccc(S(=O)(=O)Nc2ccc(Cl)cc2)c2cccnc12`, the corrected activity, negative = more killing was -3.11% and the z-score was -0.989.

Regarding `CCCCC1(CC(=O)N2CCOCC2)C(=O)N(c2ccccc2)N(c2ccccc2)C1=O`, the z-score is -0.786 and the corrected activity, negative = more killing is -2.63%.

Take `COc1ccccc1N1CCN(C(=O)c2ccc(Cn3c(=S)[nH]c4cc5c(cc4c3=O)OCO5)cc2)CC1`: the corrected activity, negative = more killing was -5.34% and the z-score is -1.42.

With `Nc1nc(OCC(F)(F)F)cc(OCC(F)(F)F)n1`, the z-score is -1.46 and the corrected activity, negative = more killing was -6.92%.

`CCCOc1ccc(C(=O)Nc2ccc3nn(-c4ccc(OCC)cc4)nc3c2)cc1`: the corrected activity, negative = more killing is -3.37% and the z-score is -1.2.

As for `c1cncc(CNC23CC4CC(CC(C4)C2)C3)c1`, the corrected activity, negative = more killing is -3.27% and the z-score was -1.04.

In the case of `CCOC(=O)C(C)Sc1nc2c([nH]c3ccccc32)c(=O)n1C` (stereo not drawn), the z-score is -0.899 and the corrected activity, negative = more killing is -3.61%.

Consider `Cc1c(NC(=O)COc2ccc(Oc3ccccc3)cc2)c(=O)n(-c2ccccc2)n1C`, for which the z-score was 0.434 and the corrected activity, negative = more killing is 1.22%.

Take `COc1ccc(Cl)cc1NC(=O)CSc1nc2c([nH]c3ccccc32)c(=O)n1C`: the corrected activity, negative = more killing was -2.37% and the z-score is -0.59.

Turning to `O=C(Cn1cnc2ccccc2c1=O)NCCC(=O)NC1CCCCCC1`, the corrected activity, negative = more killing is -3.69% and the z-score was -1.17.

As to `CCC(C)NC(=O)Cn1c(=O)n(-c2cc(OC)cc(OC)c2)c(=O)c2sccc21` (stereo not drawn), the z-score is -2.16 and the corrected activity, negative = more killing is -7.6%.

Consider `N=C1NC(=O)C(=Cc2ccc(F)cc2)S1`, for which the corrected activity, negative = more killing was -5.91% and the z-score was -2.51.

Consider `Cc1cc(Cl)ccc1OCC(=O)Nc1cccc2c1C(=O)c1ccccc1C2=O`, for which the corrected activity, negative = more killing was -3.52% and the z-score is -1.45.

For `CN1C(=O)c2ccccc2Sc2ccc(C(=O)O)cc21`, the corrected activity, negative = more killing is -8.06% and the z-score was -2.17.

Consider `O=C(Nc1ccc(Oc2ccccc2)cc1)c1nn(-c2ccc(Cl)cc2)c(=O)c2ccccc12`, for which the corrected activity, negative = more killing was -3.15% and the z-score is -1.69.

In the case of `C#CCN1C(=O)C(O)(CC(=O)c2cccc3ccccc23)c2ccccc21` (stereo not drawn), the z-score was -2.06 and the corrected activity, negative = more killing was -5.41%.

Regarding `COc1ccc(NC(=O)CN(C)S(=O)(=O)c2cccs2)cc1OC`, the corrected activity, negative = more killing is -4.46% and the z-score was -1.26.

As to `COc1ccc(C(=O)Nc2ccc3oc(-c4ccccc4)nc3c2)cc1OC`, the corrected activity, negative = more killing was -2.95% and the z-score is -1.28.

Consider `COc1ccc(Nc2ccncc2[N+](=O)[O-])cc1`, for which the z-score is -3.2 and the corrected activity, negative = more killing was -5.75%.

`O=C(c1ccncc1)N1CCN(CC2CC=CCC2)CC1` (stereo not drawn): the z-score is -1.39 and the corrected activity, negative = more killing was -3.11%.

With `Cc1ccc(S(=O)(=O)n2nnc3ccccc32)c(C)c1C`, the corrected activity, negative = more killing was -4.06% and the z-score was -1.51.

Take `Cc1cc(Nc2cccc(C(=O)O)c2)n2ncnc2n1`: the corrected activity, negative = more killing was 1.47% and the z-score was 0.457.

As for `Cc1ccc2nc(NC(=O)COC(=O)c3ccc(Br)o3)sc2c1`, the corrected activity, negative = more killing was -3.82% and the z-score is -1.44.

Turning to `CSc1nnc2c(n1)OC(c1ccc(OCC(=O)O)cc1)Nc1ccccc1-2` (stereo not drawn), the z-score was -0.915 and the corrected activity, negative = more killing is -2.58%.

Take `O=C(CCCC(=O)Nc1cccc(Cl)c1)Nc1cccc(Cl)c1`: the z-score is -0.828 and the corrected activity, negative = more killing is -2.22%.

The values above are taken from PubChem BioAssay AID1508625 (Wald Lab, School of Medicine, Case Western Reserve …, 2021).
